From PubChem BioAssay (NCI)
Compounds without any hit were thinned out: in the full panel of roughly 83,000, 20% have a hit.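 48-hour exposure, single concentration, 96-well plates; percent growth endpoint where 0 means no net growth. Active: below 10.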 A number with no mark means an inactive call. Activity calls are given as the source filed them.

How the values were obtained:
Assay in all cases: NCI-60 one-dose screen, 48 h (100 = growth as untreated, 0 = no growth, -100 = all killed)
Conditions in all cases: 10 µM unless noted
NCI-H23 lung = tested on: NCI-H23 lung
NCI-H226 lung = tested on: NCI-H226 lung
NCI-H322M lung = tested on: NCI-H322M lung
HOP-62 NSCLC = tested on: HOP-62 NSCLC
NCI-H460 lung = tested on: NCI-H460 lung
HOP-92 NSCLC = tested on: HOP-92 NSCLC
NCI-H522 lung = tested on: NCI-H522 lung
A549/ATCC NSCLC = tested on: A549/ATCC NSCLC
786-0 renal = tested on: 786-0 renal
COLO 205 colon = tested on: COLO 205 colon
DU-145 prostate = tested on: DU-145 prostate
K-562 leukemia = tested on: K-562 leukemia
MALME-3M melanoma = tested on: MALME-3M melanoma
MDA-MB-231 breast = tested on: MDA-MB-231 breast
RXF 393 renal = tested on: RXF 393 renal
SF-268 CNS = tested on: SF-268 CNS
SF-295 CNS = tested on: SF-295 CNS
SF-539 CNS = tested on: SF-539 CNS
UACC-257 melanoma = tested on: UACC-257 melanoma
M14 melanoma = tested on: M14 melanoma

Structure (SMILES)	growth (NCI-H23 lung)	growth (NCI-H226 lung)	growth (NCI-H322M lung)	growth (HOP-62 NSCLC)	growth (NCI-H460 lung)	growth (HOP-92 NSCLC)	growth (NCI-H522 lung)	growth (A549/ATCC NSCLC)	growth (786-0 renal)	growth (COLO 205 colon)	growth (DU-145 prostate)	growth (K-562 leukemia)	growth (MALME-3M melanoma)	growth (MDA-MB-231 breast)	growth (RXF 393 renal)	growth (SF-268 CNS)	growth (SF-295 CNS)	growth (SF-539 CNS)	growth (UACC-257 melanoma)	growth (M14 melanoma)
CC(C)(Sc1cc(C(C)(C)C)c(OC(=O)CCCC(=O)O)c(C(C)(C)C)c1)Sc1cc(C(C)(C)C)c(OC(=O)CCCC(=O)O)c(C(C)(C)C)c1	29.5%	64.8%	49.5%	38%	9.34% (active)	73%	37.8%	21.4%	49.7%	58.4%	51.4%	35.1%	46.2%	57.8%	37.6%	28.6%	33.7%	6.97% (active)	46.7%	45.5%
Ic1ccc(OCCCCn2ccnc2)cc1	66.6%	80.5%	85.3%	72.3%	92.5%	34.7%	67.4%	78.1%	83.7%	29.3%	81.2%	37.6%	1.9% (active)	68.6%	67.1%	83.3%	77.9%	83.8%	64.3%	49.6%
COc1ccc(-c2ccc(=O)oc2-c2cc(OC)c(OC)c(OC)c2)cc1O	25.9%	42.7%	43.5%	-29% (active)	-18% (active)	89%	-11.7% (active)	15.9%	-6.12% (active)	12.5%	-53.4% (active)	-25.7% (active)	54.1%	15.9%	3.35% (active)	5.78% (active)	-21.7% (active)	-19.2% (active)	25.1%	-32.6% (active)
CCOC(=O)[C@@H]1CSC(CC)=C(C(=O)O)N1	103%	98.2%	92.7%	89.2%	110%	-35.1% (active)	93.6%	90.7%	92.2%	100%	118%	8.66% (active)	104%	105%	109%	116%	111%	93.4%	89.1%	98.6%
CCOC(=O)C1=C(c2ccccc2)N=C2SC=C(c3ccc(Cl)cc3)N2C1c1ccc(Br)cc1 (stereo not given)	69.8%	76.6%	90.9%	90.7%	85%	56.1%	69.3%	84.5%	80.6%	83.1%	90.3%	84.1%	87.4%	68.5%	68.6%	77%	88.7%	94.9%	79%	83.7%
CC1CCN(S(=O)(=O)c2ccc(S(=O)(=O)N3CCCC(c4nc5c(nnn5Cc5cccc(Cl)c5)c(=O)[nH]4)C3)cc2)CC1 (stereo not given)	65.4%	75.2%	61.3%	57.2%	23.9%	56%	33.7%	64.8%	64.4%	91.3%	59.8%	20.1%	46.7%	73%	15.8%	51.9%	63.6%	49.7%	54.2%	16.9%
Cn1cc(-c2csc(-c3c[nH]c4ccccc34)n2)c2cnccc21	85.5%	87.7%	90.2%	8.92% (active)	-17.7% (active)	72.7%	-39.6% (active)	18%	-87% (active)	-37.3% (active)	20.9%	-28.1% (active)	-79% (active)	-37.4% (active)	-84% (active)	54.6%	-69.7% (active)	-88.4% (active)	90.9%	-80.2% (active)
CN(C)CC(C)(C)C(=O)/C=C/c1ccccc1	-28.8% [25 µM] (active)	-17.9% [25 µM] (active)	-16.3% [25 µM] (active)	12.3% [25 µM]	-27% [25 µM] (active)	-32.3% [25 µM] (active)	-81.1% [25 µM] (active)	0.382% [25 µM] (active)	-46.6% [25 µM] (active)	-87% [25 µM] (active)	-46.5% [25 µM] (active)	1.32% [25 µM] (active)	-69.5% [25 µM] (active)	-10.9% [25 µM] (active)	-77.2% [25 µM] (active)	1.85% [25 µM] (active)	7.02% [25 µM] (active)	-77.2% [25 µM] (active)	-43.5% [25 µM] (active)	-50.4% [25 µM] (active)
